# Source: PubChem BioAssay
# Shown is part of a subset that was picked to be rich in hits.
# HT1080 IDH1KD tx = kills HT-1080 cells with IDH1 knockdown | HT-1080 IDH1 knockdown viability, ATP luminescence, 48 h | Potency, µM (top dose mostly 46.1 µM), without a hit: at the top dose activity, negative = toxicity, usual class: cytotoxic | 360,000 tested, 2% active | AID 686971;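 note: potency is the fitted concentration of half-maximal effect; 0% = DMSO wells and -100% = cell-free medium wells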
#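 CellTiter-Glo luminescence after 48 h compound exposure at 37 degrees C of IDH1-knockdown HT-1080 cells in 5% FBS RPMI. %Activity scaled between DMSO wells and cell-free media wells, with curves fitted and assigned curve classes.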
# IL-1B inflam inh = inhibitors of inflammasome signaling (IL-1 beta secretion); 360,000 tested, 4.7% active; THP-1 LPS/ATP IL-1B secretion, AlphaLISA, 16 h; hits give low values; activity change, % at 57.5 µM; in the data active = activity change below about -50%; inconclusive = mostly about -30% to -49%
#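 THP-1 cells pretreated 1 hr with compounds (up to 57.5 uM final), then stimulated with LPS (250 ng/mL final) plus ATP (1.25 mM final); secreted IL-1B measured by AlphaLISA after 16 hr, decreased signal indicating inhibition.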
# ALOX12 inh = inhibitors of human 12S-lipoxygenase ALOX12. P18054. purified 12hLO, xylenol orange hydroperoxide absorbance. Potency, µM (titrated, usually from 108 µM), for the others: at the highest dose activity change, negative = inhibition, usual class: inhibitors. 580,000 tested, 1.1% active; note: potency is the fitted concentration of half-maximal effect
# Target sequence (P18054 whole entry, looked up): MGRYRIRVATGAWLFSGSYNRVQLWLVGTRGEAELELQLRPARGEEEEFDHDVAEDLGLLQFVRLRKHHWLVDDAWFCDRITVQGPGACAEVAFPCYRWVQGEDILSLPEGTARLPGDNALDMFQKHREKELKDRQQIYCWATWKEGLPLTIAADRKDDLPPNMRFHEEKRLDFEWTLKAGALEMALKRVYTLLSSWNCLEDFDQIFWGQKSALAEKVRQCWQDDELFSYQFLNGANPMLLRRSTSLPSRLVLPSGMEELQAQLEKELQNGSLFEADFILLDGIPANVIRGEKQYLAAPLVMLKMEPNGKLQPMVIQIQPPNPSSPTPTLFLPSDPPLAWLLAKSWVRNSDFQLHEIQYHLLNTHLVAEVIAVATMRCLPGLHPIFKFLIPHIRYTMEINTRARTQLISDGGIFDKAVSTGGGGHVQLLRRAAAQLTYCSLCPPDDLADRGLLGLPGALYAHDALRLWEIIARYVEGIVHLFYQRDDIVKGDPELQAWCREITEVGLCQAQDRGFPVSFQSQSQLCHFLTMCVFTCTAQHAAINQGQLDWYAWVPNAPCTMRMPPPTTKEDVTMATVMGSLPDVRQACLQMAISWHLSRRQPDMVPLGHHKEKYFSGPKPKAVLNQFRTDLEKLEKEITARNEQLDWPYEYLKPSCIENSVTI
#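 Hydroperoxide product was detected by ferrous iron/xylenol orange as the 573 to 405 nm absorbance ratio. Arachidonic acid at 40 uM (final) was turned over for 30 min at room temperature by 150 nM human 12hLO, pH 7.0 Hepes buffer, after 15 min compound preincubation.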
# TDP1 cell noCPT = qHTS for Inhibitors of human tyrosyl-DNA phosphodiesterase 1 (TDP1): qHTS in cells in absence of CPT; DT40 Tdp1-/- hTDP1 cells, no CPT, ATP luminescence, 48 h; Potency, µM (titrated, usually from 46.2 µM), for inactives: at the highest dose activity change, negative = growth inhibition, most hits filed as inhibitors; 420,000 tested, 15% active; note: potency is the fitted concentration of half-maximal effect; nearly all actives have a fitted effect of over 55% in size
#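 Chicken DT40 Tdp1-/- cells complemented with human TDP1, screened without camptothecin (DMSO vehicle only), 400 cells/well. Compounds pin-transferred, cells incubated at 37 °C for at least 48 hr. Growth read as ATP-dependent luminescence (CellTiter-Glo, 30 min at RT).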
# HT1080NT lethal = kills 2HG-producing HT-1080-NT fibrosarcoma cells. HT-1080-NT fibrosarcoma viability, CellTiter-Glo ATP luminescence, 48 h. Potency, µM (top dose mostly 46.1 µM), without a hit: at the highest dose activity, negative = less viability, hits mostly cytotoxic. 360,000 tested, 1.6% active;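 note: NT is the 2HG producing partner of a matched IDH1 knockdown line; potency is the fitted concentration of half-maximal effect; 0% = DMSO-treated cells and -100% = media-only wells without cells; nearly all actives have a fitted effect of over 55% in size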
#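 Compounds were tested in concentration-response format on HT-1080-NT cells for 48 hours at 37 degrees C. Cell viability came from CellTiter-Glo luminescence; curves were classified by r2, response magnitude and activity.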
# DT40 TDP1 CPT = DT40-hTDP1 cell growth loss with CPT; 420,000 tested, 12% active; Potency, µM (series often up to 46.2 µM), inactives show top-dose activity change, negative = growth inhibition, actives largely listed as inhibitors; chicken DT40 Tdp1-/-;hTDP1 cells + 20 nM CPT, ATP luminescence, 48 h; note: potency is the fitted concentration of half-maximal effect; nearly all actives have a fitted effect of over 55% in size
#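 Cell growth measured by CellTiter-Glo luminescence after a minimum 48 h, 37 C compound exposure with 20 nM CPT in Tdp1-knockout DT40 cells stably expressing hTDP1, seeded 400/well; qHTS titration format.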
# * = called active by the depositor; i = inactive; ? = inconclusive; . = no result shown; [ ] = another dose, or the depositor's remark. Unless noted, calls come from the whole dose curve; as a rule, active = well fitted curve in the direction sought with a large enough effect; inconclusive = small, poorly fitted or top-dose-only effect, or another doubt; inactive = no such curve, though single readings can be large; an effect the other way counts as inactive or inconclusive. Unless noted, % is set by controls: 0 for no effect and ±100 for the full control effect.
SMILES,HT1080 IDH1KD tx,IL-1B inflam inh,ALOX12 inh,TDP1 cell noCPT,HT1080NT lethal,DT40 TDP1 CPT
Cc1cccc(-c2cc(NC(=O)c3ccccc3C)n(-c3ccccc3)n2)c1,.,.,-14%,-26%,.,?
C=C(C)COc1ccc2c(=O)c(-c3ccccc3OC)coc2c1,.,.,-22%,.,.,.
Cc1ccc(-c2nn(CC(C#N)CCC#N)c(=O)c3ccccc23)cc1 (stereo unspecified),.,.,-3%,.,.,.
COc1ccccc1CCNC(=O)C1CCN(c2nnc(C)c3c(C)n(-c4ccc(C)cc4)nc23)CC1,1%,-10,-6%,2.9µM*,-4%,4.6µM*
Cc1ccc(C(=O)Oc2cccc(OC(=O)c3ccc(C)cc3)c2C)cc1,.,.,-16%,.,.,.
CCNC(=O)C1(C)CCN(Cc2ccc(OC(F)(F)F)cc2)C1 (stereo unspecified),11%,0,-11%,-26%,13%,-24%
Cc1ccc(CNC(=O)C2CCCN(c3ncnc4c3nc3n4CCCCC3)C2)cc1 (stereo unspecified),-1%,17,12%,9.2µM*,-1%,?
COC(=O)c1[nH]c2ccc(F)cc2c1NS(=O)(=O)c1ccc(OC)cc1,?,41,-10%,3.3µM*,5.2µM*,3.3µM*
COc1ccc(Nc2ncc(C(=O)Nc3ccc(F)cc3F)c3ccccc23)cc1,.,.,?,18µM*,.,13µM*
Cc1ccc(N2C(=O)CC(Sc3ncn[nH]3)C2=O)cc1C (stereo unspecified),0%,-6,0%,5.2µM*,-2%,4.6µM*
CCCn1cnc2cc(NC(=O)c3cc(OC)c(OC)c(OC)c3)ccc21,.,.,-6%,?,.,?
Cc1ccc2nc(C)cc(C(=O)OC(C)C(=O)NC(C)(C)C)c2c1 (stereo unspecified),.,.,1%,.,.,.
CCOC(=O)/C(C#N)=C/c1ccc(OC)c(COCC(F)(F)C(F)F)c1,.,.,-3%,.,.,.
Cc1ccc(S(=O)(=O)c2nc(-c3ccco3)oc2SCc2ccc(F)cc2)cc1,.,.,?,?,.,21µM*
COc1ccc(/C=N\NC(=O)c2ccc([N+](=O)[O-])c(C)c2)cc1COc1ccccc1C(N)=O,-3%,i,1%,-21%,6%,-29%
COc1ccc(OCc2cc(=O)c3ccc4c(c3o2)C=CC(C)(C)O4)cc1OC,-2%,-12,?,?,7%,16µM*
Cc1ccccc1Cn1nc(C)c(NC(=O)C2(C)CC2(Cl)Cl)c1C (stereo unspecified),1%,-1,1%,-4%,1%,-14%
COc1cc2c(cc1OC)CN(C(=O)/C=C/c1ccc(F)cc1)CC2,-2%,-13,1%,?,-2%,?
CSc1ccc(C(=O)Nc2cc(S(=O)(=O)N3CCOCC3)ccc2N2CCOCC2)cc1[N+](=O)[O-],0%,-17,2%,-25%,4%,-25%
C=CCSC1=N/C(=C\C=C\c2ccccc2)C(=O)S1,.,.,14µM*,.,.,.
COc1ccccc1C(=O)N1CCC(OC2CCN(C)CC2)CC1,.,.,17%,.,.,.
Nc1nc(=O)n(C2OC(CO)C(O)C2O)cc1F (stereo unspecified),-26%,86,11%,0.0058µM*,?,0.033µM*
C=C1C(=CC=C2CCCC3(C)[C@@H]([C@H](C)C=CC=CC(O)(CC)CC)CC[C@@H]23)C[C@@H](O)C[C@@H]1O (stereo partly specified),.,.,-43%[57.4 µM],.,.,.
COc1ccc(-c2cn3c(n2)sc2cc(C(=O)NCCCc4ccccc4)ccc23)cc1,.,.,?,-10%,.,-23%
Cc1cc2nc(C)c(=O)n(CCC(=O)NCCN3CCN(c4cccc(Cl)c4)CC3)c2cc1C,.,.,-4%,.,.,.
SMILES,HT1080 IDH1KD tx,IL-1B inflam inh,ALOX12 inh,TDP1 cell noCPT,HT1080NT lethal,DT40 TDP1 CPT
CC1=Nc2ccccc2N=C(NC(=O)CSC(=S)N2CCN(C)CC2)C1c1ccccc1 (stereo unspecified),-8%,4,425%,16µM*,-10%,?
c1ccc(CCN2CCN(c3ncnc4c3cnn4-c3ccccc3)CC2)cc1,-1%,-10,0%,18µM*,2%,23µM*
Cn1cc(CN2CCOc3ccc(C(O)C4CCCCC4)cc3C2)cn1 (stereo unspecified),.,.,-7%,12µM*,.,?
O=C(CSc1nnc(-c2csc3c2CCCC3)o1)Nc1ccccc1,-3%,-50*,21%,?,-11%,?
Cc1cn([C@@H]2C[C@@H](O)[C@H](CO)O2)c(=O)[nH]c1=O,.,.,10%[57.4 µM],.,.,.
Cc1nnc(NC(=O)c2nc(S(=O)(=O)Cc3ccccc3C)ncc2Cl)s1,?,-94*,-14%,12µM*,18µM*,15µM*
O=C(N1CCCCC1)C1(S(=O)(=O)c2ccccc2)CC=CC1,18%,16,2%,8.2µM*,15%,21µM*
CC(C)CCn1c(NCCc2ccccc2)nc2c1c(=O)n(C)c(=O)n2C,?,-29,5%[57.4 µM],21µM*,-30%,13µM*
CCCn1c(N2CCN(CC(=O)c3c(C)n(C)c4ccc(OC)cc34)CC2)nc2c1c(=O)[nH]c(=O)n2C,?,-19,?,21µM*,-23%,?
COCCN(Cc1cc(=O)c2cc(F)ccc2[nH]1)CC1CC1,.,.,73%,.,.,.
CC(C)c1ccc(C(C)NC(=O)Cn2nnn(-c3ccccc3)c2=O)cc1 (stereo unspecified),.,.,2%,.,.,.
CN(C(=O)COC(=O)c1ccccc1Nc1ccccc1)c1c(N)n(Cc2ccccc2)c(=O)[nH]c1=O,?,-63*,?,16µM*,?,?
Oc1ccc(C23CC4CC(CC(C4)C2)C3)cc1O,-14%,?,?,?,-2%,?
CC(=O)N1CCC(N2CCN3C(=O)N(c4ccccc4)C[C@H]3C2)CC1,.,.,10%[176 µM],.,.,.
O=C(C1=C[C@@H](c2ccccc2)C[C@@H](OCc2ccc(CO)cc2)O1)N1CCN(Cc2ccc3c(c2)OCO3)CC1,16µM*,?,4%,21µM*,?,18µM*
Cc1ccc(CN2CCOCCNC(=O)[C@H]3CCCC[C@H]32)s1,.,.,89%,.,.,.
COc1ccccc1OCCNC(=O)c1cc(C2CC2)nc2c1cnn2C(C)C,-4%,2,29%,?,-9%,?
CC(C)C[C@@H](C)C(=O)N(Cc1ccccc1)c1ccccc1,2%,-8,-9%,?,11%,?
